Among the data in PubChem BioAssay (Tox21) are Potency values, retold here.

Unmarked numbers belong to inactive results. Records with an inconclusive call do not appear. Active and inactive are the calls of the source. Unless noted, calls follow the shape of the full dose curve.

Test [1] is described as follows: Nuclear factor erythroid 2-related factor 2/antioxidant responsive element (Nrf2/ARE) small molecule agonists: qHTS cell viability counter screen in human keratinocytes (AID 1919968; active = well fitted curve in the direction sought with a large enough effect in the repeat runs; an effect the other way counts as inactive or inconclusive; also: nearly all actives have a fitted effect of over 55% in size). The method in brief:
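Viability counter-screen: KeratinoSens reporter cells, DMSO-delivered compounds, 23 h at 37 C, CellTiter-Fluor fluorescence.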
In general terms: Quantitative high-throughput screening tests each substance at several concentrations.

Test [2] can be described thus: Nuclear factor erythroid 2-related factor 2/antioxidant responsive element (Nrf2/ARE) small molecule agonists: luciferase reporter gene qHTS assay in human keratinocytes (AID 1919969). Also: nearly all actives have a fitted effect of over 35% in size. Also: potency is read from the fitted curve at half-maximal effect.
Test [3] concerns the target Gonadotropin-releasing hormone receptor (Homo sapiens) (UniProt P30968). As to the kind of experiment: Human gonadotropin-releasing hormone receptor (GnRHR) small molecule agonists, calcium flux assay in GnRHR-HEK293 cells (AID 1920063). Also: nearly all actives have a fitted effect of over 35% in size. In outline:
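Tox21-format agonist screen using human GnRHR-expressing HEK293 cells and a fluorescent calcium dye; kinetic 3-min fluorescence reading after compound addition, 15-point concentration series run in triplicate.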
A general note: A change in cytosolic calcium serves as a functional read-out for many receptors and channels.

The target of test [4] is KiSS-1 receptor (Homo sapiens) (UniProt Q969F8). The test is described as follows: Human kisspeptin (KISS1R) small molecule agonists, calcium flux assay in KISS1R-HEK293 cells (AID 1920064; active = well fitted curve in the direction sought with a large enough effect in the repeat runs; an effect the other way counts as inactive or inconclusive). The method in brief:
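Intracellular calcium mobilization in KISS1R-HEK293 cells was recorded by fluorescence (Ex/Em 480/540) for 3 min following compound addition to cells pre-loaded 1 h with calcium dye.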

Test [5] can be described thus: p53 small molecule agonists, cell-based qHTS assay with human liver microsomes: qHTS cell viability counter screen (AID 1963579). Also: nearly all actives have a fitted effect of over 45% in size. In outline: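 p53RE-bla cells, 4,000/well, dosed 5 hours after plating, with human liver microsomes (0.5 mg/mL final) plus NADPH (0.5 mg/mL final), 16 hours at 37 C. Viability read as CellTiter-Glo luminescence after 30 min at room temperature.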

Test [6] in a line: p53 small molecule agonists, cell-based qHTS assay with rat liver microsomes: qHTS cell viability counter screen (AID 1963580). Also: nearly all actives have a fitted effect of over 45% in size. In outline:
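In HCT-116 cells carrying a p53 response element-bla reporter, compounds were metabolically activated in situ by rat liver microsomes with NADPH over 16 h. Cell ATP content then served as the cytotoxicity measure.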

A short description of test [7]: p53 small molecule agonists, cell-based qHTS assay: qHTS cell viability counter screen (AID 1963581). Also: nearly all actives have a fitted effect of over 45% in size. In outline:
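Compounds are pinned onto HCT-116 p53RE-bla cells and left 16 h at 37 C. Following the reporter FRET read, ATP is quantified by CellTiter-Glo luminescence after 30 min at room temperature.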

Test [8] addresses 5-hydroxytryptamine receptor 2A (Homo sapiens) (UniProt P28223). The test is described as follows: 5-hydroxytryptamine receptor 2A (HTR2A) small molecule antagonists, cell-based qHTS assay (AID 1963586). Also: nearly all actives have a fitted effect of over 45% in size. The method in brief:
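Antagonist-mode intracellular calcium assay: DOI (4 nM) added after 5 min compound pre-incubation at room temperature to dye-loaded HTR2A-CHO cells. Fluorescence followed for 3 min, sampled every second.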

For test [9] the target is unchanged. The test is described as follows: 5-hydroxytryptamine receptor 2A (HTR2A) small molecule agonists, cell-based qHTS assay (AID 1963587). Also: nearly all actives have a fitted effect of over 30% in size. In outline:
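HTR2A-CHO cells, plated 18 h at 37 C/5% CO2, dye-loaded 1 h at 37 C; compounds in DMSO added by pin tool (agonist mode). Intracellular calcium flux read as kinetic fluorescence on FDSS over 2 min at 1 s intervals.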

The target of test [10] is Muscarinic acetylcholine receptor M1 (Homo sapiens) (UniProt P11229). The test is described as follows: Cholinergic receptor muscarinic 1 (CHRM1) small molecule antagonists, cell-based qHTS assay (AID 1963588). Also: nearly all actives have a fitted effect of over 40% in size. Also: potency is read from the fitted curve at half-maximal effect. In outline: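 CHRM1-CHO calcium-flux assay, antagonist mode. Cells were seeded 18 h, dye-loaded 1 h at 37 C and given compound for 5 min at RT, then acetylcholine was added at 50nM. FDSS fluorescence was read 3 min; 15 concentrations, three runs.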
Muscarinic acetylcholine receptor M1 (Homo sapiens), sequence (P11229 whole entry, looked up): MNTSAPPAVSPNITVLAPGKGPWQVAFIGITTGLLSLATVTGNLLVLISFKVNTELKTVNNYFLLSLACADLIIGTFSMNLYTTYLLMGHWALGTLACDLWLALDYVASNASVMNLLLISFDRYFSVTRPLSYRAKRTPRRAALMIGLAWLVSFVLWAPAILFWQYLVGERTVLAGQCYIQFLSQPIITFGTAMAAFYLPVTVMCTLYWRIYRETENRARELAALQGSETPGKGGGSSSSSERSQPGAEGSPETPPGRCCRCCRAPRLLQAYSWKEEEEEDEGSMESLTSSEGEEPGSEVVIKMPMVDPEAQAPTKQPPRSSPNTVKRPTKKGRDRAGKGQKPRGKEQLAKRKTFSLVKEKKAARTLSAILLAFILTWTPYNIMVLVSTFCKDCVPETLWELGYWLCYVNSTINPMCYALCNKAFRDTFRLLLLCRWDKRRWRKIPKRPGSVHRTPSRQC

Test [11] shares this target. The test is described as follows: Cholinergic receptor muscarinic 1 (CHRM1) small molecule agonists, cell-based qHTS assay (AID 1963589). Also: nearly all actives have a fitted effect of over 35% in size. In outline: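 Stable CHRM1-CHO cells (human receptor) were incubated 18 h, dye-loaded for 1 h at 37 C and exposed to test compounds for agonist activity, with calcium-dependent fluorescence followed kinetically.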
Test [12] can be described thus: cAMP Responsive Elements (CRE) small molecule agonists, cell-based qHTS assay (AID 1963590). In outline:
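FRET-based beta-lactamase readout (LiveBLAzer B/G, 2 h RT) quantified CRE activation in HEK 293T CRE-bla cells after 3 h treatment with DMSO-dissolved compounds.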

Test [13] can be described thus: cAMP Responsive Elements (CRE) small molecule antagonists, cell-based qHTS assay (AID 1963591; active = well fitted inhibition curve with a large enough effect in the signal ratio in the repeat runs, not every such curve was filed as active; the % refers to the signal ratio). In outline: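 qHTS in CRE-bla HEK 293T cells: compound in DMSO, then 0.25 uM NKH477 (final), 3 h at 37 °C/5% CO2; beta-lactamase FRET read-out after 2 h substrate incubation.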
Test [14] addresses Beta-2 adrenergic receptor (Homo sapiens) (UniProt P07550). As to the kind of experiment: Adrenergic beta2 receptor (ADRB2) small molecule antagonists, cell-based qHTS assay (AID 1963592). Also: series mostly up to about 92 µM; nearly all actives have a fitted effect of over 50% in size. The method in brief: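 Cells (CHO, stable ADRB2 overexpression) incubated 18-20hr at 37C; compounds added from DMSO; agonist mix (1nM isoproterenol, 100uM IBMX, 25uM Ro-20-1724) added; 0.5hr RT; d2-cAMP and anti-cAMP-cryptate added; 1hr RT; 665/615 nm read.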

Test [15] concerns the target D(2) dopamine receptor (Homo sapiens) (UniProt P14416). As to the kind of experiment: Dopamine D2 receptor (DRD2) small molecule agonists, cell-based qHTS assay (AID 1963594). Also: nearly all actives have a fitted effect of over 35% in size. In outline:
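HEK293 cells stably expressing DRD2 were cultured 24 h at 37 C, then given Ro20-1724 (0.1 mM final) and compounds for 10 min at room temperature. NKH477 (200nM) was then added for 30 min. cAMP was read by HTRF.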

Test [16] has the same target. As to the kind of experiment: Dopamine D2 receptor (DRD2) small molecule antagonists, cell-based qHTS assay (AID 1963595; active = well fitted inhibition curve with a large enough effect in the signal ratio in the repeat runs, with a control signal flat; the % refers to the signal ratio). In outline: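 Human DRD2 antagonist qHTS measuring cAMP by HTRF. The cells are exposed to compound for 10 min, then to NKH477 (200 nM) and quinpirole (12 nM) for 30 min at RT, with Ro20-1724 (0.1 mM) present throughout.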
In test [17] the target is Beta-2 adrenergic receptor (Homo sapiens) (UniProt P07550). As to the kind of experiment: Adrenergic beta2 receptor (ADRB2) small molecule agonists, cell-based qHTS assay (AID 1963593).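 Also: CHO cells stably overexpressing human ADRB2.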 The method in brief:
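CHO cells stably over-expressing ADRB2 were plated overnight at 37C, then dosed with compounds plus a stimulation mix containing 100uM IBMX and 25uM Ro-20-1724 for 0.5hr at room temperature. cAMP was measured by HTRF competition, 1hr.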

5-hydroxytryptamine receptor 2A (Homo sapiens), sequence (P28223 whole entry, looked up): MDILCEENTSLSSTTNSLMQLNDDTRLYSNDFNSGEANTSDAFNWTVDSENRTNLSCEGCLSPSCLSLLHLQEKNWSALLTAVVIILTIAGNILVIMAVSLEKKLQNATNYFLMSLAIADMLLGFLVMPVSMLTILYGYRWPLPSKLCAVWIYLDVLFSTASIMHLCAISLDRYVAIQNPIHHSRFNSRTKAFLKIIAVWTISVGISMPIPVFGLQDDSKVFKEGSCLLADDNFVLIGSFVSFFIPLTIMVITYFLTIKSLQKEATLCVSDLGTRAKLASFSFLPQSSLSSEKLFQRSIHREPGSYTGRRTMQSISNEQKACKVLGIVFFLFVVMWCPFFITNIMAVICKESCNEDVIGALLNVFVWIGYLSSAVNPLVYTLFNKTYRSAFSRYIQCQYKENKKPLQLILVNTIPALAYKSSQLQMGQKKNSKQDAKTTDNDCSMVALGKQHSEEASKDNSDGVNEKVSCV
Beta-2 adrenergic receptor (Homo sapiens), sequence (P07550 whole entry, looked up): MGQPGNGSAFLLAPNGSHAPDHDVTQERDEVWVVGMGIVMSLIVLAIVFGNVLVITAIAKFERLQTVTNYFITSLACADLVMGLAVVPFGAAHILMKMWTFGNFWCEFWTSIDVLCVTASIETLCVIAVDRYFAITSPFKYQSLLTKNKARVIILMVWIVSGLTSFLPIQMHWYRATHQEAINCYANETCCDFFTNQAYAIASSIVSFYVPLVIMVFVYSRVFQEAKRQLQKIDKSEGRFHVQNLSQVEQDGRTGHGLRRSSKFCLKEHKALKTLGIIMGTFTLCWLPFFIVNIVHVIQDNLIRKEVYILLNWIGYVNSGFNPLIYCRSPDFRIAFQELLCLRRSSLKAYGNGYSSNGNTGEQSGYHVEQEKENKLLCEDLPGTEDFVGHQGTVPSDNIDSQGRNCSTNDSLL
Gonadotropin-releasing hormone receptor (Homo sapiens), sequence (P30968 whole entry, looked up): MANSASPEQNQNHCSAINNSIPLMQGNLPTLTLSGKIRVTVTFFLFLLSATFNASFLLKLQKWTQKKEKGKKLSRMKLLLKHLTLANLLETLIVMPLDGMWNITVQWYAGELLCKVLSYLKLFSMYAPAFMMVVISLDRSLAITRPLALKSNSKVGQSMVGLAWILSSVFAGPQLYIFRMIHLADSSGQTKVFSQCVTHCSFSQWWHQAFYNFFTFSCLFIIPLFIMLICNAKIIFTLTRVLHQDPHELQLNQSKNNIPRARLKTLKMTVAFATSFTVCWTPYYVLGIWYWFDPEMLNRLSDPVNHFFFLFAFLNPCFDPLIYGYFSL
KiSS-1 receptor (Homo sapiens), sequence (Q969F8 whole entry, looked up): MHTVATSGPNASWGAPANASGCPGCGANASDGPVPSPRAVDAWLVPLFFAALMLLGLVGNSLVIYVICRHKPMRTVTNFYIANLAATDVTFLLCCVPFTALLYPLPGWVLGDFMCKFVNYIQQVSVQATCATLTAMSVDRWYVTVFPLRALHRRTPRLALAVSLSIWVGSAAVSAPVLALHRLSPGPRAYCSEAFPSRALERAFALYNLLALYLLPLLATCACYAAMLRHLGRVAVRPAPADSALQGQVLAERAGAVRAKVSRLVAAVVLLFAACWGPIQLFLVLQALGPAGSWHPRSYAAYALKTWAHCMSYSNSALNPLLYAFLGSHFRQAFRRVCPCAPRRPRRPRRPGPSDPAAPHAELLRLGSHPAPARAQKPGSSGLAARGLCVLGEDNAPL
D(2) dopamine receptor (Homo sapiens), sequence (P14416 whole entry, looked up): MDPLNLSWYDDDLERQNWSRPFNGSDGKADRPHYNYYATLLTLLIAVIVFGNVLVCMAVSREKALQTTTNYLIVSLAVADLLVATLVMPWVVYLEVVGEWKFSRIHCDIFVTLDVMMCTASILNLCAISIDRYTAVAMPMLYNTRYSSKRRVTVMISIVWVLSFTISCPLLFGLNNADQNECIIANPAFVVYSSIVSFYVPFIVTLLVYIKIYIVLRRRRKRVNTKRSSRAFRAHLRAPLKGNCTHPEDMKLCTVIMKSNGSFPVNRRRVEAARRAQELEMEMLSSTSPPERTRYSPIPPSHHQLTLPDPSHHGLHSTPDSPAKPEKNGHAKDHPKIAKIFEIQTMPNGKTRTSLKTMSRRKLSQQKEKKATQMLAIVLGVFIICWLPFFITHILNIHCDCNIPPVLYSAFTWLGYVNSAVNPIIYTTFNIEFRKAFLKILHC

Turning to `CC(C)CCCCCOC(=O)CCCCC(=O)OCCCCCC(C)C`, the Potency result in test [1], in [3], in test [4], in test [5], in [6] and in test [7] was “inactive” throughout. Besides, the Potency entry in [8], in [9], in [10], in test [11], in test [12] and in test [13] was “inactive” in each case. For the same molecule, the Potency entry in test [14], in [15] and in test [16] was “inactive” each time. Further, the Potency in test [2] was 48.6 µM (active).
For `CN1CCC(OC(c2ccccc2)c2ccccc2)CC1`, the Potency result in test [1], in test [2], in test [3], in [4], in [5] and in test [6] was “inactive” throughout. Besides, the Potency entry in test [9], in [11], in [13], in test [17] and in [15] was “inactive” each time. In addition, in test [10], the Potency is 0.0818 µM (active).
Consider `O=Cc1ccccc1Cl`, for which the Potency entry in test [1], in [2], in test [3], in [4], in test [5] and in test [6] was “inactive” in each case. The Potency entry in [7], in [8], in test [9], in test [10], in [12] and in test [13] was “inactive” throughout. Moreover, the Potency entry in [14], in test [17], in test [15] and in test [16] was “inactive” each time.
In the case of `SCCOCCOCCS`, the Potency entry in [1], in test [2], in test [3], in test [4], in [5] and in test [6] was “inactive” in each case. Also, the Potency result in [7], in [8], in test [9], in test [10], in test [11] and in [12] was “inactive” each time. In addition, the Potency result in test [13], in test [14], in [15] and in [16] was “inactive” in each case.
For the molecule `Cc1cccc(NC(=S)N(C)C)c1`, the Potency result in test [1], in test [2], in test [3], in test [4], in test [5] and in test [6] was “inactive” throughout. For the same molecule, the Potency result in test [7], in test [9], in [10], in test [11], in [12] and in [13] was “inactive” throughout. Also, the Potency entry in test [14], in test [17], in test [15] and in test [16] was “inactive” in each case.
For the molecule `CC(C)=CCCC(C)CC(=O)O` (stereo not drawn), the Potency entry in test [1], in [2], in test [3], in test [4], in [5] and in test [6] was “inactive” in each case. For the same molecule, the Potency entry in [7], in test [8], in [9], in test [10], in [11] and in test [12] was “inactive” in each case. The Potency result in test [14], in test [15] and in test [16] was “inactive” each time.
Turning to `CCCCN1C[C@H](O)[C@@H](O)[C@H](O)[C@H]1CO`, the Potency entry in [1], in test [2], in [3], in test [4], in test [5] and in [6] was “inactive” each time. For the same molecule, the Potency result in test [7], in test [8], in [9], in [10], in test [11] and in test [12] was “inactive” each time. For the same molecule, the Potency entry in test [13], in test [14], in test [17], in [15] and in [16] was “inactive” throughout.
